Only some compounds are listed: those with a hit (about 3.3% of all), similar ones and a draw of the others.
PI4K2A inh: blocks human PI4K2A kinase activity; AID 1346378; purified PI4K2A, ADP-Glo luminescence, 1 h; hits give low values; activity change, negative = inhibition, % at 76.9 µM; actives 0.13% (n = 420,000); in the data active = activity change below about -50%; inconclusive = mostly about -30% to -49%;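 note: -100% = wells without enzyme as full effect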
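PI4K2A activity was measured by ADP-Glo luminescence: enzyme (4 ug/mL stock) and phosphatidylinositol (1.2 mM stock) in Tris pH 7.5/MgCl2/EGTA/Triton X-100 buffer were reacted with ATP (300 microM stock) for one hour at ambient temperature.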
PI5P4Ka inh: PI5P4K alpha (human) kinase inhibition. AID 652105. actives 1.2% (n = 330,000). P48426. max response, %. PI5P4Kalpha enzyme, ADP-Glo luminescence, 60 min; hits give low values; active = max response of -50% or lower; inconclusive = between -30% and -50%; inactive = -30% or higher; note: value at the top dose of about 77 µM; % is set by controls: 0 for no effect and ±100 for the full control effect
Target sequence (P48426 whole entry, looked up): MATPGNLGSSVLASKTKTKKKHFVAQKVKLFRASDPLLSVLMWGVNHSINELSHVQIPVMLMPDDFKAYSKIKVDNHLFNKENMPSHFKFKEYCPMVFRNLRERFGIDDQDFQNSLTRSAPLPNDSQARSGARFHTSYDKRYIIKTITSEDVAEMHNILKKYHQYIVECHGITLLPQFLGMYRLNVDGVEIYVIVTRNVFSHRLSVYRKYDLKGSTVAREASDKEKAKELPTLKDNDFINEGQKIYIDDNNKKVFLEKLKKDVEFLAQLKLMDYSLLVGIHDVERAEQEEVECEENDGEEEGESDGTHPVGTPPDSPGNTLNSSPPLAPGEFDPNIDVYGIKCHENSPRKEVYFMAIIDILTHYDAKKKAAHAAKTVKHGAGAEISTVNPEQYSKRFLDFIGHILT
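Controls without substrate or without enzyme flank wells where PI5P4Kalpha converts substrate using 5 microM ATP (final). Incubation lasts 60 minutes at room temperature; ADP formed is read by ADP-Glo luminescence.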
D3 ag: activates the human D3 dopamine receptor. P35462. D3R DiscoveRx beta-arrestin cells, luminescence, 90 min. max activation, %. actives 0.58% (n = 410,000). AID 652048; in the data active = max activation above about 30%; note: 0% is about no effect
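Agonist mode: compounds and dopamine controls were applied to plated cells for 90 min at 37 degrees C after an overnight attachment at 1500 cells/well. Luminescent read-out followed 30 - 60 minutes at room temperature with DiscoveRx detection reagent.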
DRD3 antagonist: antagonists of human D3 dopamine receptor; actives 2.5% (n = 360,000); max response, negative = inhibition, %; P35462; D3R cells, DiscoveRx beta-arrestin luminescence, antagonist mode; hits give low values; AID 652054; in the data active = max response below about -50%; inconclusive = no clear call, values can overlap the other calls; note: % is set by controls: 0 for no effect and ±100 for the full control effect
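Cells plated overnight at 1500 cells/well, then exposed to library compounds with dopamine controls for 90 minutes at 37 degrees C. DiscoveRx reagent added for 30–60 minutes at room temperature; luminescence read, quantitative HTS format.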
LDHA inh: blocks human lactate dehydrogenase A; P00338; purified LDHA, NADH/diaphorase-resazurin fluorescence; hits give low values; activity change, % (values are at about 110 or 230 µM); actives 0.15% (n = 480,000); AID 1347041; in the data active = activity change below about -30%; inconclusive = mostly about -25% to -30%;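 note: plate controls were DMSO wells for no effect and wells without enzyme for full effect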
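Remaining NADH was detected by diaphorase (0.133 mg/mL) converting 37 µM resazurin to fluorescent resorufin, read at 0 and 20 minutes. The preceding 5-minute room-temperature reaction used 2 nM LDHA, 0.2 mM sodium pyruvate and 0.06 mM NADH at pH 7.4.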
The depositor's hits bear a star; i = inactive; ? = inconclusive; . = no result given.

SMILES	PI4K2A inh	PI5P4Ka inh	D3 ag	DRD3 antagonist	LDHA inh
CNC[C@@H](C)NC[C@@H](Cc1ccccc1)NCCc1ccccc1	2	-7	-3	-86*	-10
CCc1ccc(-n2c(=S)sc3c(=O)[nH]c(SCC(=O)NC4CCCCC4)nc32)cc1	-10	?	-2	-51*	-10
Cc1ccc(/C=C2/NC(=O)N(Cc3ccccc3)C2=O)o1	-6	-57*	-1	-28	12
CCCCCCN1CCN(C2CN(Cc3ccccc3)S(=O)(=O)C2)CC1 (configuration not stated)	-1	1	-15	-94*	-8
CN(C)CC(c1ccccc1)c1ccccc1	0	-3	14	7	-6
CC1CN(Cc2nc3cc(Cl)ccc3n2Cc2ccccc2)CCO1 (configuration not stated)	.	.	.	.	-18
CC(C)(C)c1ccc(NC(=O)c2ccc(F)cc2F)cc1	.	.	.	.	-1
Cn1c(=O)c2c(ncn2CC(=O)NC(=O)NC2CCCC2)n(C)c1=O	.	.	.	.	-34*
C[C@@H](C(=O)Nc1ccc2ccccc2c1)[C@H]1C[C@]1(C)[C@H](NC(=O)c1cnccn1)c1ccccc1	2	3	4	4	1
COCCN1C(=O)c2ccccc2C(C(=O)N2CCN(c3ccccn3)CC2)C1c1ccc(F)cc1 (configuration not stated)	4	-1	-6	-51*	-3
COc1ccc(/C=C2/C(=O)N(c3nc4ccccc4s3)N=C2CSc2ccc(Cl)cc2)cc1	-13	-72*	4	-21	-17
O=C(CC(=O)Nc1ccccc1[N+](=O)[O-])Nc1ccccc1[N+](=O)[O-]	-2	-2	-10	-64*	-9
COc1ccc(CNC(=O)COC(=O)Cc2ccc(Cl)cc2Cl)cc1	-9	11	13	-80*	-2
Cc1c(C(=O)c2ccc[nH]2)oc2ccc(Cl)cc12	.	.	.	.	13
Cc1cccc(N2C(=O)c3ccccc3NC2c2cnc3ccccc3n2)c1 (configuration not stated)	.	.	.	.	2
CCN1CCN(C(=O)c2ccc3c(c2)N(Cc2ccccc2)C(=O)c2ccccc2S3(=O)=O)CC1	-3	-4	-15	-72*	-5
COC(=O)[C@]12C[C@H](CC(=O)N3CCSCC3)C(=O)N(Cc3ccc4c(c3)OCO4)C1=C[C@H](C(C)C)O[C@@H]2C1CC1	-2	.	.	.	.
COc1ccc(C(=O)Nc2ccc(S(=O)(=O)N3CCOCC3)cc2)cc1[N+](=O)[O-]	1	-3	1	-12	-13
CCOc1ccc2nc(N3CCCC(C(=O)NCCc4cc(OC)ccc4OC)C3)sc2c1 (configuration not stated)	.	.	.	.	-4
NC(=O)c1c(NC(=O)c2ccc(F)cc2)sc2c1CCC2	-4	-22	5	17	-3
Cc1ccc(COc2ccc(Br)cc2/C=N/O)cc1	-3	1	-5	-94*	0
Cc1ccc(S(=O)(=O)c2cn(CC(=O)Nc3ccc(Cl)cc3)c3ccc(F)cc3c2=O)cc1C	-2	.	5	.	-4
Cc1ccc(NC(=O)CN2C(=O)S/C(=C/c3ccc(O)c([N+](=O)[O-])c3)C2=O)cc1C	-3	-58*	-6	-10	-16
Cc1ccc(C)c(C(C)(C)CC(=O)O)c1	.	.	.	.	-4
COC(=O)C1CN(Cc2ccccc2)CCS(=O)(=O)N1Cc1cn(Cc2ccccc2Br)nn1 (configuration not stated)	0	.	.	.	.
SMILES	PI4K2A inh	PI5P4Ka inh	D3 ag	DRD3 antagonist	LDHA inh
O=C(CCN1CCc2ccccc2C1)Nc1ccc(F)cc1	7	1	-4	-66*	-2
Cc1ccc(C2CCCN2C(=O)c2cc(C3CC3)on2)cc1 (configuration not stated)	.	.	.	.	-5
CCc1nnc(NC(=O)C2CSC3(C)CCC(=O)N23)s1 (configuration not stated)	-4	1	0	12	-7
O=C(Cc1cccc2ccccc12)N/N=C/c1ccc2cccc(O)c2n1	-3	6	-26	-56*	10
N#Cc1ccc(NC(=O)CN2CCN(c3ccccn3)CC2)cc1	2	-2	49*	12	2
O=C(O)Cc1ccc2sc(-c3ccccc3)nc2c1	-67*	-14	-5	15	-10
CCC(=O)OCCNc1cc(Sc2nc3ccccc3[nH]2)c2nonc2c1[N+](=O)[O-]	-9	-56*	-6	-116*	8
CNCCOc1ccccc1OC(C)C	1	3	-17	-79*	-19
C[C@H]1Cn2cnc(C(=O)Nc3ccc(CNC(=O)OC(C)(C)C)cc3)c2C(=O)N1	-8	-1	12	15	-3
COc1ccc(C2CC(=O)Nc3c(C(=O)O)cn(-c4ccccc4Cl)c32)c(OC)c1OC (configuration not stated)	.	.	.	.	23
COc1ccccc1/C=C/C=c1\sc2nc(=O)c(Cc3ccccc3)nn2c1=O	-13	-76*	-12	?	-6
Cc1ccc(N=C2NC(=O)/C(=C/c3cccn3C)S2)cc1C	-5	-10	10	-23	-4
CN(C)c1ccc(CNC(=O)c2ccc3nc(CCc4ccccc4)oc3c2)cc1	-6	.	48*	.	8
CCCCNC(=O)c1sc(=S)n2c1[nH]c(=O)c1ccccc12	2	-1	0	-50*	-6
COc1ccc(CN2C(=O)C(Cc3ccccc3)Nc3ncnc(N4CCN(c5ccccc5)CC4)c32)cc1 (configuration not stated)	-1	-4	-47	-111*	0
Oc1ccc(CN2CCC(Cc3ccccc3)CC2)c2cccnc12	-2	-1	-21	-88*	17
COc1ccccc1NC(=O)CCN1CCCCCC1	0	.	-33	-111*	-4
Cc1cc(OC(=O)c2ccc(Cl)cc2Cl)c([N+](=O)[O-])c(=O)[nH]1	2	-4	5	15	3
CN(CCOc1ccccc1)CC(O)COCc1ccccc1F (configuration not stated)	3	0	-5	?	-9
COc1ccc(C(=O)NCc2ccc(OCCN(C)C)cc2)cc1OC	-3	-5	-76	-72*	-8
CC(C)C[C@@H](CSc1ccccc1)N1CCN(CCc2ccccc2)CCC1=O	-2	16	-31	-56*	1

Source: PubChem (National Center for Advancing Translational Sciences (NCATS))
